Results on 4 compounds are retold here after PubChem BioAssay (NCATS).

Assay [1] can be described thus: qHTS Assay for Identifying Gametocytocidal Compounds (AID 743244). Also: potency is read from the fitted curve at half-maximal effect.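 As to max response: % is scaled to controls: 0 for no effect and ±100 for the full control effect; actives lower the fluorescent signal which means gametocytes are killed.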 The note with it: P. falciparum 3D7 stage III-V gametocytes, alamarBlue, 72 h; max response: stronger effect = lower value. The procedure, abridged:
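Stage III–V gametocytes of P. falciparum 3D7 were seeded at 20,000 cells/well onto pre-dispensed compounds. After 72 h, 37 °C, 5% CO2, alamarBlue was added for another 24 h.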

A short description of assay [2]: qHTS profiling for inhibitors of Plasmodium falciparum (3D7) proliferation (AID 743322; call rule not given here;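 also: infected erythrocytes exposed to compound for 72 h before lysis; 100% = DMSO vehicle wells and 0% = 0.29 µM artemisinin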). The note with it: P. falciparum 3D7 proliferation; at 28.7 µM (top of the series) unless noted. The procedure, abridged:
(§1)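 Parasite DNA was quantified by SYBR Green I fluorescence (ex 485, em 535 nm) after overnight lysis in saponin/Triton buffer at room temperature. Cultures at 0.3% parasitemia and 2.5% hematocrit were first exposed to compound for 72 h at 37 C; signals were normalised to artemisinin (0.29 uM) and vehicle wells.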

The nature of assay [3]: qHTS profiling for inhibitors of Plasmodium falciparum (DD2) proliferation (AID 743323; call rule not given here). The note with it: lower = more inhibition; at 28.7 µM (top of the series) unless noted. Summed up:
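1536-well qHTS; infected RBCs 0.3% parasitemia/2.5% Hct final; cpd 72 h 37 C 5% CO2; lysis buffer + SYBR Green I, o/n RT dark; FI 485/535; norm. to 0.29 uM artemisinin and DMSO, plate-stack corrected.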

A short description of assay [4]: qHTS profiling for inhibitors of Plasmodium falciparum (HB3) proliferation (AID 743324).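 Also: 100% = DMSO vehicle wells and 0% = artemisinin-treated control wells.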 The note with it: Plasmodium falciparum HB3 blood-stage proliferation; at 28.7 µM (top of the series) unless noted. The procedure, abridged:
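SYBR Green fluorescence (485 ex/535 em) of lysed cultures, incubated overnight at room temperature in the dark, quantifies parasite DNA. Infected erythrocytes at 0.3% parasitemia and 2.5% hematocrit were exposed 72 h; values normalized to DMSO and 0.29 uM artemisinin controls.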

Assay [5] is described as follows: qHTS profiling of the MIPE4 collection as inhibitors of Plasmodium falciparum (3D7) proliferation (AID 743344; call rule not given here;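 also: scaled between DMSO vehicle wells and 0.29 µM artemisinin as full inhibition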). The note with it: P. falciparum 3D7 in erythrocytes, SYBR Green DNA fluorescence, 72 h; at 28.5 µM (top of the series) unless noted. Summed up: as §1
Assay [6] is described as follows: qHTS profiling of the MIPE4 collection as inhibitors of Plasmodium falciparum (DD2) proliferation (AID 743345; call rule not given here). The note with it: P. falciparum Dd2 in erythrocytes, SYBR Green DNA, 72 h; at 28.5 µM (top of the series) unless noted. The procedure, abridged:
as §1

The nature of assay [7]: qHTS profiling of the MIPE4 collection as inhibitors of Plasmodium falciparum (DD2) proliferation (Rep 2) (AID 743346; call rule not given here). The note with it: P. falciparum Dd2 in erythrocytes, SYBR Green DNA, 72 h; at 28.5 µM (top of the series) unless noted. Summed up:
as §1

Assay [8] in a line: qHTS profiling of the MIPE4 collection as inhibitors of Plasmodium falciparum (HB3) proliferation (AID 743347; call rule not given here;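 also: plate controls were DMSO vehicle wells for no effect and artemisinin wells for full effect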). The note with it: P. falciparum HB3 in erythrocytes, SYBR Green DNA, 72 h; at 28.5 µM (top of the series) unless noted. The procedure, abridged: as §1
Assay [9] can be described thus: Cell Proliferation Assay Versus the ED40515 IL2 Dependent ATL cell lines (AID 1053195; calls by dose curve). The note with it: ED40515 IL2-dependent ATL cells. The procedure, abridged:
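CellTiter-Glo luminescence (15 min, RT) measured viability after 48 hours at 37C; cells were ED40515 +IL2, 1000/well, in phenol red-free RPMI with 5% FBS. Controls: DMSO and 9.2 uM bortezomib.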

The nature of assay [10]: High-throughput drug toxicity screening in the BPDCN cell line Gen2.2 (AID 1224824; call rule not given here;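 also: cells exposed to compounds for 48 h before reading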). The note with it: Gen2.2 BPDCN cells; at 45.8 µM (top of the series) unless noted. The procedure, abridged:
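Gen2.2 cells (500/well) in phenol red-free RPMI with 10% FBS were exposed to compounds for 48 h at 37 °C, 5% CO2. Viability was read by CellTiter-Glo luminescence and normalized to DMSO (100%) and 9.2 uM bortezomib (0%).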

Assay [11] in a line: High-throughput drug toxicity screening in the BPDCN cell line Cal-1 (AID 1224825; call rule not given here). The note with it: Cal-1 BPDCN cell viability, qHTS; at 45.8 µM (top of the series) unless noted. Summed up:
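CellTiter-Glo luminescence after 48 h compound exposure; percent activity scaled with DMSO as 100% and bortezomib (9.2 uM final) as 0%. Cal-1 cells seeded at 500/well in RPMI, 10% FBS, no phenol red.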

The nature of assay [12]: qHTS assay for measurement of the activity of small molecule inhibitors on Zika virus induced Caspase-3 activity in human iPSC derived neural progenitor cells (hNPCs) (AID 1224857). Also: % of control where 0% means no effect; nearly all actives have a fitted effect of over 65% in size. Summed up:
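Values are percent inhibition of virus-induced caspase-3/7 signal, scaled between uninfected cells and ZIKV-infected cells. Infection used 2 FFU/cell for 6 h after 1 h compound exposure.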

Assay [13] can be described thus: qHTS assay for measurement of the activity of small molecule inhibitors on Zika virus induced Caspase-3 activity in human astrocytoma cells (AID 1224859).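 Also: plate controls were ZIKV-infected untreated cells for no effect and uninfected cells for full effect.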 The procedure, abridged:
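Compound added 1 h pre-infection; ZIKV 2 FFU/cell on SNB-19 cells, 6 h, 37 C/5% CO2. Caspase-Glo 3/7 luminescence; values as % inhibition of ZIKV-induced caspase activity.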

Assay [14] can be described thus: qHTS Screen of the MIPE 4.0 Collection Against Ewings Sarcoma (RDES) (AID 1259252). Also: nearly all actives have a fitted effect of over 35% in size. Also: potency is read from the fitted curve at half-maximal effect. Summed up: (§2)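 Viability screen: 48 h incubation at 37C, 95% humidity, 5% CO2 with serially titrated compound, followed by CellTiter-Glo readout.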
Assay [15] is described as follows: qHTS Screen of the MIPE 4.0 Collection Against Ewings Sarcoma (TC71) (AID 1259253). Also: nearly all actives have a fitted effect of over 40% in size. Also: potency is read from the fitted curve at half-maximal effect. The procedure, abridged:
as §2

Assay [16] is described as follows: qHTS Screen of the MIPE 4.0 Collection Against Ewings Sarcoma (EW8) (AID 1259255). Also: nearly all actives have a fitted effect of over 35% in size. Also: potency is read from the fitted curve at half-maximal effect.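 As to viability: 100% = DMSO-treated cells and 0% = medium-only wells without cells.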 Summed up: as §2
Assay [17] concerns the target Hexokinase-4 (Homo sapiens) + Glucokinase regulatory protein (Homo sapiens) (UniProt P35557+Q14397). Kind of assay: qHTS assay for inhibitors of recombinant human GCK-GKRP interaction: HTRF assay (AID 743207).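 Also: 0% = DMSO with GCK present and -100% = DMSO wells lacking GCK.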 Summed up: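 GST-GCK and FLAG-GKRP (5 nM each) were combined with 2 uM S6P in pH 7.1 Hepes/MgCl2/KCl/DTT buffer, then compound and anti-FLAG XL665/anti-GST K antibodies were added. After 60 min at room temperature, HTRF 665/615 nm emission was read.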

A short description of assay [18]: qHTS assay for cell viability of HEK293 cells (AID 743288). Also: % is scaled to controls: 0 for no effect and ±100 for the full control effect; nearly all actives have a fitted effect of over 50% in size. The note with it: ATP luminescence (CellTiter-Glo), 18 h; max response: stronger effect = lower value. Summed up:
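After 18 h compound exposure at 37 C, parental HEK293 cells (2,000/well) are lysed with CellTiter-Glo and luminescence is read following 30 min at room temperature.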

Assay [19] in a line: qHTS assay for cell viability of the p53RE-bla HCT-116 cell line (AID 743292). Also: nearly all actives have a fitted effect of over 55% in size. Also: potency is read from the fitted curve at half-maximal effect. The procedure, abridged: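 Readout: CellTiter-Glo luminescence after 30 min RT. Treatment: compounds in DMSO, 16 h, 37 C. Cells: CellSensor p53RE-bla HCT-116, 4,000/well, preincubated 5 h.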

Values joined by “and” are separate entries in the source; they are usually repeats but may differ in a detail not shown here. Equal values may be shown once. Records with an inconclusive call do not appear. Active and inactive are the calls of the source. Unless noted, calls follow the shape of the dose curve; as a rule, active = well fitted curve in the direction sought with a large enough effect; inconclusive = small, poorly fitted or top-dose-only effect, or another doubt; inactive = no such curve, though single readings can be large; an effect the other way counts as inactive or inconclusive.

Sequence of Hexokinase-4 (Homo sapiens) + Glucokinase regulatory protein (Homo sapiens) (P35557 whole entry, looked up): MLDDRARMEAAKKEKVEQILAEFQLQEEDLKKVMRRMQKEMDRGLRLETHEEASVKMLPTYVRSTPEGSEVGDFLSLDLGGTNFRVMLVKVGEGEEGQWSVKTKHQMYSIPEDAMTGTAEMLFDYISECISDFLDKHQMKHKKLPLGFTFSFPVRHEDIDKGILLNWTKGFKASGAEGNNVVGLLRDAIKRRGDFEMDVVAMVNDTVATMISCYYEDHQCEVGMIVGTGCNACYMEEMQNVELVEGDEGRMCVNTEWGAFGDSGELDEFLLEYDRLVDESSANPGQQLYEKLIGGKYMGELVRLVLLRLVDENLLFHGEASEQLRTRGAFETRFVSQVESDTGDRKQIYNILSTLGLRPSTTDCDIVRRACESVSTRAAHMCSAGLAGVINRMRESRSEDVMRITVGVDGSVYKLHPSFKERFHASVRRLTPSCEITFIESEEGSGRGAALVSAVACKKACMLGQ
Sequence of Hexokinase-4 (Homo sapiens) + Glucokinase regulatory protein (Homo sapiens) (Q14397 whole entry, looked up): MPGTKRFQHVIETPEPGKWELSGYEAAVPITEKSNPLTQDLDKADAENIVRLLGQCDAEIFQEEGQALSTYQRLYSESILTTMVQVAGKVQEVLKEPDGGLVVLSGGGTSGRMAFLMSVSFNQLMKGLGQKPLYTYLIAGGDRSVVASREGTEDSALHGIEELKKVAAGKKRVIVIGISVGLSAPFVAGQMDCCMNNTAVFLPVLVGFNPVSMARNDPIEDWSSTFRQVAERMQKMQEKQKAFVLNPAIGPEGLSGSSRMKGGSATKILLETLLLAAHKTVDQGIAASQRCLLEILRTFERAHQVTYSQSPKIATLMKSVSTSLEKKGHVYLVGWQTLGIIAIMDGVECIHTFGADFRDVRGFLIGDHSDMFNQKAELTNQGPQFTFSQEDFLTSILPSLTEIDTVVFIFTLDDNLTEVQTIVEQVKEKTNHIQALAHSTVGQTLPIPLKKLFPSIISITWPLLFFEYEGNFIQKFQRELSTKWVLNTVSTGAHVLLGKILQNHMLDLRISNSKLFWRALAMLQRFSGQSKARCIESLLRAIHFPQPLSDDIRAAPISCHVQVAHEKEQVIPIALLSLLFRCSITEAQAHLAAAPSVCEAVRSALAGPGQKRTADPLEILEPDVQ

As to `Cc1n[nH]c(C)c1Cc1sc2c(c1C(=O)N1C[C@H](O)CO1)c(=O)n(C)c(=O)n2CC(C)C`, the max response in assay [1] is 4.91% (inactive). Moreover, in assay [2], the remaining parasite growth % (stronger effect = lower value) is 111%. Moreover, in [3], the activity, percent of control turned out to be 99.9%. In addition, the remaining proliferation (% of control), lower = more inhibition in [4] was determined as 81.9%. In [5], this compound displayed a parasite growth, % of DMSO control of 161%. Besides, in assay [6], the parasite growth remaining, % of DMSO control (lower = more inhibition) is 107%. Besides, the parasite growth, % of control (lower = inhibition) in assay [7] amounted to 86.3%. Also, the growth, % of control in [8] was 145%. Also, the values for the Potency in [9] and in [15] were 0.0019 µM (active) and 0.166 µM (active), respectively. Further, the cell viability, % of control (lower = more cytotoxic) in assay [10] worked out at 109%. The viability (% of control) in assay [11] worked out at 96.6%. Also, the Potency result in [12], in assay [13], in assay [14] and in [16] was “inactive” each time.

Consider `NC[C@H](O)c1ccc(O)c(O)c1`, for which the outcome in assay [17] was inactive. For the same compound, the max response was 20.6% (inactive) and 26.6% (inactive) in assay [1]; -4.13% (inactive) in assay [18]. In addition, the Potency result in [19], in assay [12], in assay [13], in assay [14], in assay [15] and in assay [16] was “inactive” each time. For the same compound, the parasite growth, % of DMSO control in assay [5] turned out to be 71.5%. The parasite growth remaining, % of DMSO control (lower = more inhibition) in [6] stood at 97.8%. Besides, the parasite growth, % of control (lower = inhibition) in assay [7] was found to be 78.3%. Further, the growth, % of control in assay [8] was 82.4%. For the same compound, in [10], the cell viability, % of control (lower = more cytotoxic) stood at 132%. This compound returned a viability (% of control) in assay [11] of 96.3%.

`CN([C@@H](Cc1ccc(OS(=O)(=O)c2cccc3cnccc23)cc1)C(=O)N1CCN(c2ccccc2)CC1)S(=O)(=O)c1cccc2cnccc12`: the Potency in assay [1] was 18.7 µM (active); in [9], 6.62 µM (active). Besides, in assay [2], the remaining parasite growth % (stronger effect = lower value) is 0.0531% and -0.942%. In addition, in [3], the activity, percent of control is 0.806% and 0.455%. In assay [4], the remaining proliferation (% of control), lower = more inhibition is -0.274% and -0.52%. The compound also returned a parasite growth, % of DMSO control in [5] of 5.27%. For the same compound, the parasite growth remaining, % of DMSO control (lower = more inhibition) in assay [6] came to 6.98%. This compound also came in with a parasite growth, % of control (lower = inhibition) in [7] of 12.9%. The growth, % of control in assay [8] was 4.99%.

In the case of `CC(C)(Sc1ccc(CCN(CCCCC2CCCCC2)C(=O)NC2CCCCC2)cc1)C(=O)O`, the result in assay [17] was inactive. For the same compound, the max response in [1] was 7.17% (inactive) and -0.948% (inactive); in assay [18], -6.91% (inactive). Also, the results for the Potency in [19], in [14] and in assay [16] were 12.6 µM (active), 14.8 µM (active) and 4.69 µM (active), respectively. Besides, the remaining parasite growth % (stronger effect = lower value) in assay [2] stood at 98.9%. In addition, the activity, percent of control in assay [3] amounted to 100%. The remaining proliferation (% of control), lower = more inhibition in assay [4] turned out to be 92.7%. In addition, the parasite growth, % of DMSO control in assay [5] is 65.2%. Moreover, the parasite growth remaining, % of DMSO control (lower = more inhibition) in assay [6] was 91.6%. For the same compound, the parasite growth, % of control (lower = inhibition) in [7] was determined as 51.8%. Moreover, the growth, % of control in [8] was found to be 78.8%. In addition, the cell viability, % of control (lower = more cytotoxic) in assay [10] was determined as 75.1%. The viability (% of control) in [11] turned out to be 7.76%. Further, the Potency entry in assay [12], in [13] and in [15] was “inactive” in each case.
